Reference: PubChem BioAssay (NCI)
“And” between values parts separate entries of the source, which are not always exact repeats. Equal values may be shown once. About 83,000 compounds went through this panel and 20% of them were active in at least one assay; those are over-represented in the sample as a whole.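 Assay: single dose, 48 h. Readout: percent growth (0 = no net growth; negative = cell death). Active: <10.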 The source made the active and inactive calls.

These compounds were tested on SK-MEL-28 melanoma (assay: NCI-60 one-dose screen, 48 h (100 = growth as untreated, 0 = no growth, -100 = all killed)). Conditions: 2.5 µM.
Procedure: Growth inhibition of the SK-MEL-28 human tumor cell line is measured as a screen for anti-cancer activity. Cells are grown in 96 well plates and exposed to the test compound for 48 hours. Compounds are tested at a single concentration, which is 10^-5 M for most compounds. The reported endpoint is percent growth (GI% or GIPRCNT), where numbers from 0 - 100% represent growth inhibition, and numbers from -100% - 0 represent cell death. For example, a value of 40 represents 60% growth inhibition. A value of 0 means no net growth occurred over the course of the experiment. A value of -40 indicates 40% of cells at the beginning of the experiment died by the end of the experiment. A value of -100 means all cells are dead at the end of the experiment.
NCI-60 Human Tumor Cell Lines Screen was performed using the standard one-dose NCI protocol, which is described in more detail at https://dtp.cancer.gov/discovery_development/nci-60/default.htm.
Compounds with GIPRCNT values below 10 were considered active. Activity score was based on GIPRCNT using the following formula: […]
Score is 0 for GIPRCNT values of 100 or above, 50 for GIPRCNT values of 0, and 100 for GIPRCNT values of -100.
For `CC(=O)O[C@H]1C(=O)[C@@]2(C)[C@H]([C@H](OC(=O)c3ccccc3)[C@]3(O)C[C@H](OC(=O)[C@H](O)[C@@H](NC(=O)c4ccccc4)c4ccccc4)C(C)=C1C3(C)C)[C@]1(OC(C)=O)CO[C@@H]1C[C@@H]2O`, the growth was 71.3% (inactive).

Same assay, conditions: 5 µM
For `CC(=O)O[C@H]1C(=O)[C@@]2(C)[C@H]([C@H](OC(=O)c3ccccc3)[C@]3(O)C[C@H](OC(=O)[C@H](O)[C@@H](NC(=O)c4ccccc4)c4ccccc4)C(C)=C1C3(C)C)[C@]1(OC(C)=O)CO[C@@H]1C[C@@H]2O`, the growth was 76.6% (inactive).

Same assay, conditions: 10 µM
In the case of `CC(=O)O[C@H]1C(=O)[C@@]2(C)[C@H]([C@H](OC(=O)c3ccccc3)[C@]3(O)C[C@H](OC(=O)[C@H](O)[C@@H](NC(=O)c4ccccc4)c4ccccc4)C(C)=C1C3(C)C)[C@]1(OC(C)=O)CO[C@@H]1C[C@@H]2O`, the growth is reported as 75.7% (inactive). In the case of `CN(C)CCNc1cccc2sc3ccc(O)cc3c(=O)c12`, the growth is reported as 69.2% (inactive). For `O=Nc1ccc(Nc2ccccc2)cc1`, the growth was 120% (inactive). With `CC[C@@]1(OC(=O)CN(C)C)C(=O)OCc2c1cc1n(c2=O)Cc2cc3c(N)cccc3nc2-1` the growth was 16.5% (inactive). For `NCc1c(O)ccc2ccccc12`, the growth was 105% (inactive). For `ClCCn1c(CCl)nc2ccc(Cl)cc21`, the growth was 42.8% (inactive). With `Cc1c(-c2ccccc2)[nH]c2ccccc12` the growth was 121% (inactive). In the case of `O=c1[nH]cc(/C=N\Nc2ccccc2)c(=O)[nH]1`, the growth is reported as 81.5% (inactive). In the case of `O=[N+]([O-])c1cc(S(=O)(=O)Nc2ccccc2)ccc1Cl`, the growth is reported as 102% (inactive). `N#CC(=C1C=CC(=NO)C=C1)c1ccccc1` was tested, and the growth was 76.3% (inactive). `Cn1c2nc3ccccc3c-2nc2ccccc21` was tested, and the growth was 113% (inactive) and 106% (inactive). For `Cc1cc(C)c(N2C(=O)CC(Sc3ccccc3N)C2=O)c(C)c1` (stereo not given), the growth was 60.7% (inactive). In the case of `Cc1cc(N=C2C=CC(=[N+](C)C)C=C2)c(N)cc1N`, the growth is reported as 103% (inactive). With `O=C(O)c1ccccc1.[Ag]` the growth was 106% (inactive). For `Cc1cc(Cl)ccc1NC(=O)/C(Cl)=C1/Sc2ccccc2NC1=O`, the growth was 125% (inactive). With `Nc1nc(N)c2cc(Sc3ccc4ccccc4c3)ccc2n1` the growth was 61.7% (inactive). With `O=C1C=CC(=O)N1c1ccc(N2C(=O)C=CC2=O)cc1` the growth was 135% (inactive). `C=C1N(C)c2ccc(Cl)cc2C1(C)C` was tested, and the growth was 84.5% (inactive). In the case of `CCC(C)(c1ccc(O)c(C)c1)c1ccc(O)c(C)c1`, the growth is reported as 133% (inactive). In the case of `CN(C)c1ccc(/C=C/c2ccnc3ccccc23)cc1N`, the growth is reported as 83.8% (inactive). For `S=C1SCN(CCc2ccccc2)CN1CCc1ccccc1`, the growth was 92.4% (inactive). `O=C1c2ccccc2CCC1(Br)Br` was tested, and the growth was 56.5% (inactive). In the case of `COc1ccc(N)c2c1C(=O)c1ccccc1C2=O`, the growth is reported as 128% (inactive). In the case of `O=C1c2cccc3cc([N+](=O)[O-])cc(c23)C(=O)N1CCN1CCCC1`, the growth is reported as -36.5% (active). `O=S(=O)(c1cc(Cl)ccc1O)c1cc(Cl)ccc1O` was tested, and the growth was 87.5% (inactive). With `N#C/C(=C/N1C(=O)/C(=C/c2ccc([N+](=O)[O-])cc2)SC1=S)c1nc2ccccc2s1` the growth was 105% (inactive). In the case of `Cc1cc(O)c2c(c1O)C(=O)C13C(=C2O)C(=O)C2C(O)C1C1C(O)C3C(=O)C3=C(O)c4c(O)cc(C)c(O)c4C(=O)C321` (stereo not given), the growth is reported as 9.99% (active). With `CCOC(=O)[C@]1(Br)CC[C@@]1(Br)C(=O)OCC` the growth was 110% (inactive). `O=C1C(Cl)=C(Cl)C(Cl)(Cl)C(Cl)C1(Cl)Cl` (stereo not given) was tested, and the growth was 114% (inactive). With `COc1ccc2oc(-c3ccc(Cl)cc3)c(N3CCN(C)CC3)c2c1` the growth was -12.3% (active). For `CN(CC(=O)O)c1ccc(/C=C/c2ccnc3ccccc23)cc1`, the growth was 100% (inactive). For `COc1ccc(C(C#N)=C2C=CC(=NO)C=C2)cc1`, the growth was 106% (inactive). In the case of `CCC(=O)Oc1ccc(/C=N/NC(N)=S)nc1`, the growth is reported as 79% (inactive). In the case of `Cn1ncc2cc3c(Nc4ccc(Cl)cc4)cccc3nc21`, the growth is reported as 95.8% (inactive). For `COc1cc(N)ccc1Nc1c2ccccc2nc2ccccc12`, the growth was 107% (inactive). For `O=C(CNS(=O)(=O)Cc1ccccc1)NNc1ccccc1`, the growth was 94% (inactive). With `S=P(N1CC1)(N1CC1)N1CC1` the growth was 131% (inactive) and 116% (inactive). `O=C(NC(=S)Nc1ccccn1)c1ccccc1` was tested, and the growth was 152% (inactive).
